# Test results reported in PubChem BioAssay (NCATS).
# Several values for one entry are separate records, joined by “and”; a condition that tells them apart may be missing. Identical values can stand only once. The source holds several records for some structures; these can differ, active in one and inactive in another. Activity calls are given as the source filed them. Entries that show only a call come without a potency. Unless noted, the call rests on the fitted dose curve; in most records, active means well fitted curve in the direction sought with a large enough effect; inconclusive means small, poorly fitted or top-dose-only effect, or another doubt; inactive means no such curve, though single readings can be large; an effect the other way counts as inactive or inconclusive.
# Experiments:
# [1] = target: Cytochrome P450 3A4 (Homo sapiens) (UniProt P08684); experiment: qHTS Assay for Activators of Cytochrome P450 3A4 (AID 885); further: nearly all actives have a fitted effect of over 65% in size
# Procedure, shortened: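 Steps: enzyme/substrate mix dispensed; compound added, 10 min RT; NADPH regeneration solution added, 60 min RT; luciferin detection buffer stops reaction; 20 min later luminescence measured.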
# [2] = MultiTox-Fluor Cytotoxicity Assay - LYMP1-001 - Dead Cells (AID 946); further: potency means the concentration at half of the fitted maximal effect
# Procedure, shortened: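 Seed 2500 LYMP1-001 cells/well, incubate 5 hr at 37 C; add compound, 16 hr at 37 C; add MultiTox-Fluor reagent, 60 min RT; read dead-cell fluorescence Ex/Em=485/520. Normalize to DMSO and 15 uM tetraoctylammonium bromide.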
# [3] = MultiTox-Fluor Cytotoxicity Assay - LYMP1-001 - Live Cells (AID 947); further: potency means the concentration at half of the fitted maximal effect
# [4] = MultiTox-Fluor Cytotoxicity Assay - LYMP1-002 - Dead Cells (AID 960); further: nearly all actives have a fitted effect of over 60% in size; further: potency means the concentration at half of the fitted maximal effect
# Procedure, shortened: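 Acute cytotoxicity in a human lymphoblastoid line is scored as rising dead-cell protease signal after 16 hr exposure at 37 C, measured fluorometrically (485/520).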
# [5] = Cell Viability - LYMP2-004 (AID 966); further: nearly all actives have a fitted effect of over 65% in size; further: potency means the concentration at half of the fitted maximal effect
# Procedure, shortened: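 Acute toxicity is scored as a concentration-dependent drop in intracellular ATP, quantified by luciferase luminescence, in human lymphoblastoid cells exposed to compound for 24 hr. AC50 derives from Hill-equation modelling.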
# [6] = Cell Viability - LYMP2-006 (AID 978); further: nearly all actives have a fitted effect of over 60% in size; further: potency means the concentration at half of the fitted maximal effect
# Procedure, shortened: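 In this cytotoxicity screen, the human lymphoblastoid line grew in complete medium with test compounds for 24 hr at 37 C. Cellular ATP served as the viability signal.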
# [7] = Cell Viability - LYMP2-024 (AID 988);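 further: cells exposed to compound for 24 hr at 37 °C; nearly all actives have a fitted effect of over 60% in size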; further: potency means the concentration at half of the fitted maximal effect
# Procedure, shortened: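 Acute toxicity is measured as concentration-dependent loss of intracellular ATP in a human lymphoblastoid line treated 24 hours at 37 C. Luciferase luminescence quantifies ATP; AC50 values come from standard Hill-equation modelling.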
# [8] = target: Peroxisome proliferator-activated receptor delta (Homo sapiens) (UniProt Q03181); experiment: qHTS assay for small molecule agonists of peroxisome proliferator-activated receptor delta signaling (AID 588534; calls by dose curve)
# Procedure, shortened: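 Reporter cells were plated and held 5 hrs at 37 C before compounds were added. After 18 hrs at 37 C, CCF4 dye was loaded for 2 hrs at RT and fluorescence measured.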
# [9] = target: Voltage-gated inwardly rectifying potassium channel KCNH2 (Homo sapiens) (UniProt Q12809); experiment: qHTS Assay for Small Molecule Inhibitors of the Human hERG Channel Activity (AID 588834);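 further: lower thallium flux fluorescence means stronger hERG block; nearly all actives have a fitted effect of over 50% in size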; further: potency means the concentration at half of the fitted maximal effect
# Procedure, shortened: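 Blockade is seen as reduced FluxOR thallium-flux fluorescence in U2OS cells expressing hERG from a BacMam construct, in Opti-MEM with 2% FCS. Concentration-response data fitted to the Hill equation for AC50.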
# [10] = qHTS assay for small molecule agonists of the antioxidant response element (ARE) signaling pathway (AID 651741; active means well fitted activation curve with a large enough effect in the signal ratio; inconclusive means small, poorly fitted or top-dose-only effect, or effect the other way, or a change in a side signal; the % refers to the signal ratio; further: potency means the concentration at half of the fitted maximal effect)
# Procedure, shortened: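 ARE-bla HepG2 cells (beta-lactamase reporter under ARE control) were plated at 2,000 cells/well, preincubated 5 h at 37 C/5% CO2, then treated with DMSO-dissolved compounds for 16 h at 37 C; LiveBLAzer B/G FRET substrate added, fluorescence read after 2 h at room temperature.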
# [11] = qHTS assay for small molecule disruptors of the mitochondrial membrane potential - 1 hr assay (AID 651754; calls by dose curve; further: nearly all actives have a fitted effect of over 35% in size; further: potency means the concentration at half of the fitted maximal effect)
# Procedure, shortened: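 Steps: seed HepG2 cells and let attach overnight; pin-transfer compound or vehicle; incubate 1 hr at 37C; add Mito-MPS dye for 30 min; read two-channel fluorescence for monomer and aggregate forms.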
# [12] = qHTS assay for small molecule antagonists of the retinoid-related orphan receptor gamma (ROR-gamma) signaling pathway - cell viability counter screen (AID 720652; active means well fitted curve in the direction sought with a large enough effect in the repeat runs; inconclusive means weak or mixed curves; inactive means no such curve, though single readings can be large; an effect the other way counts as inactive or inconclusive;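 further: compound exposure lasted 16 hr before ATP read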; further: potency means the concentration at half of the fitted maximal effect)
# Procedure, shortened: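 Cytotoxicity is quantified via intracellular ATP (CellTiter-Glo luminescence) in doxycycline-induced CHO ROR response element-luciferase reporter cells treated with compound for 16 hr at 37 C, 5% CO2.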
# [13] = qHTS assay for small molecule activators of the p53 signaling pathway (AID 651743; active means well fitted activation curve with a large enough effect in the signal ratio, not every such curve was filed as active; inconclusive means small, poorly fitted or top-dose-only effect, or a change in a side signal; the % refers to the signal ratio; further: potency means the concentration at half of the fitted maximal effect); settings: HCT-116 p53RE-bla, beta-lactamase FRET ratio, 16 h; activation: stronger effect = higher value
# Procedure, shortened: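 p53RE-bla HCT-116 cells with a stably integrated beta-lactamase reporter under p53 response elements were plated, rested 5 hours at 37 C/5% CO2, then exposed to compounds in DMSO for 16 hours at 37 C. LiveBLAzer B/G FRET substrate was read after 2 hours at room temperature.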
# [14] = target: Cytochrome P450 1A2 (Homo sapiens) (UniProt P05177); experiment: p450-cyp1a2 (AID 410; calls by dose curve; further: potency means the concentration at half of the fitted maximal effect)
# Procedure, shortened: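 Inhibition was calculated relative to 57 uM furafylline (full inhibition). The reaction used human CYP1A2 at 20nM with Luciferin-ME at its Km, 100uM, driven by an NADPH-regenerating system for 60 min at room temperature.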
# [15] = Cellular Toxicity (caspase-3) H-4-II-E (AID 663); settings: H-4-II-E rat hepatoma, scaled: DMSO 0%, 100 µM tamoxifen 100%; at 92.2 µM (top of the series);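 further: cells exposed to compound for 16 hr before readout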
# Procedure, shortened: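 Luminescence from caspase-cleaved aminoluciferin substrate, read 20 min after reagent addition, reports caspase 3/7 activation in rat H-4-II-E cells after 16 hr compound exposure. Normalized to DMSO (basal) and 100 uM tamoxifen (100%); AC50 from Hill fits.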
# [16] = Cell Viability - LYMP2-013 (AID 970); further: nearly all actives have a fitted effect of over 55% in size; further: potency means the concentration at half of the fitted maximal effect
# Procedure, shortened: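 Acute toxicity was measured in human lymphoblastoid cells (2500/well) exposed to compound titrations for 24 hr, with ATP luminescence (CellTiter-Glo) as read-out and AC50 fitted by Hill equation.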
# [17] = Cell Viability - LYMP2-002 (AID 977); further: potency means the concentration at half of the fitted maximal effect
# Procedure, shortened: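 Luminescent ATP readout (CellTiter-Glo, 30 min room temperature) after 24 h compound exposure at 37 C of a human lymphoblastoid line, 2500 cells/well. AC50 values derived by standard Hill fitting of qHTS concentration-response data.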
# [18] = Cell Viability - LYMP2-014 (AID 983); further: nearly all actives have a fitted effect of over 50% in size; further: potency means the concentration at half of the fitted maximal effect
# Procedure, shortened: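 Decrease in intracellular ATP after 24 hr treatment at 37 C, measured by luciferase luminescence, indicated cytotoxicity. Concentration-response data were fitted with the standard Hill equation to give AC50.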
# [19] = Cell Viability - LYMP2-022 (AID 987); further: nearly all actives have a fitted effect of over 55% in size; further: potency means the concentration at half of the fitted maximal effect
# Procedure, shortened: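 Acute toxicity in a human lymphoblastoid line is scored as decreased intracellular ATP after 24 hr compound treatment at 37 C. ATP is measured by CellTiter-Glo luminescence; curves are fitted with the Hill equation to give AC50.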
# [20] = target: Estrogen receptor (Homo sapiens) (UniProt P03372); experiment: qHTS assay for small molecule antagonists of estrogen receptor alpha signaling (AID 588513; active means well fitted curve in the direction sought with a large enough effect in the signal ratio, with a control signal flat, not every such curve was filed as active; inconclusive means small, poorly fitted or top-dose-only effect, or effect the other way, or a change in a side signal; inactive means no such curve, though single readings can be large or run the other way; the % refers to the signal ratio; further: potency means the concentration at half of the fitted maximal effect)
# Procedure, shortened: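 Antagonist-mode qHTS in ER-alpha-UAS-bla HEK 293 cells: compound titration, 0.5nM estradiol for 18 h, CCF4 fluorescence, Hill-derived IC50.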
# Cytochrome P450 3A4 (Homo sapiens), sequence (P08684 whole entry, looked up): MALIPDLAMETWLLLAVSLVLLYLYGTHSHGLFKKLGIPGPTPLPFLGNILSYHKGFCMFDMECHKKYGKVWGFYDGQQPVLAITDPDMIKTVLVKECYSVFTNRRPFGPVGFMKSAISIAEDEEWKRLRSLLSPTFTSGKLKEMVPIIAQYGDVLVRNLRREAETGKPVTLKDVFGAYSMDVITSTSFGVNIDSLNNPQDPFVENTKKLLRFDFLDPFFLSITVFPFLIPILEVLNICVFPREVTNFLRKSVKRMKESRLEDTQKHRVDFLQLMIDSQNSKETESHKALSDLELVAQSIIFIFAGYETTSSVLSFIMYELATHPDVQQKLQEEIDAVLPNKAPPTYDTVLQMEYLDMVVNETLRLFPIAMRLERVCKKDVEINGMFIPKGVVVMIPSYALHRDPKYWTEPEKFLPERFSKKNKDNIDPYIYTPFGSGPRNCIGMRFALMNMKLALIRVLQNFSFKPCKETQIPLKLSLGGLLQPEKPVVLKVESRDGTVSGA
# Estrogen receptor (Homo sapiens), sequence (P03372 whole entry, looked up): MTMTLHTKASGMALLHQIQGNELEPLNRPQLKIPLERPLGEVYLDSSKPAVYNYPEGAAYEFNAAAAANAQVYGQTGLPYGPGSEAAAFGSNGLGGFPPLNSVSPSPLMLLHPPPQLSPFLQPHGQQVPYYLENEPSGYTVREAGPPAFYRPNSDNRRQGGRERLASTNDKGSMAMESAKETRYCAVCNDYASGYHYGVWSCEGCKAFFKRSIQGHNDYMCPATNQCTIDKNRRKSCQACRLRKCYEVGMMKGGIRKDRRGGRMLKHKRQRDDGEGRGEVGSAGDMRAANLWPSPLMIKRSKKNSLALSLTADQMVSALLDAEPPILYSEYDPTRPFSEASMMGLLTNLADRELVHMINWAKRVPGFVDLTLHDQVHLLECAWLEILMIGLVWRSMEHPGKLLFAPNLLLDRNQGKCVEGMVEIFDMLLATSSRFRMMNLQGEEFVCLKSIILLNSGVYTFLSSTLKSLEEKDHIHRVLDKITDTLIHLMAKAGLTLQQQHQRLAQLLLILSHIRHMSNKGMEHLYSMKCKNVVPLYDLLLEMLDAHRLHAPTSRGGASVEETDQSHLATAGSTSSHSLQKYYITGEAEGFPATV
# Voltage-gated inwardly rectifying potassium channel KCNH2 (Homo sapiens), sequence (Q12809 whole entry, looked up): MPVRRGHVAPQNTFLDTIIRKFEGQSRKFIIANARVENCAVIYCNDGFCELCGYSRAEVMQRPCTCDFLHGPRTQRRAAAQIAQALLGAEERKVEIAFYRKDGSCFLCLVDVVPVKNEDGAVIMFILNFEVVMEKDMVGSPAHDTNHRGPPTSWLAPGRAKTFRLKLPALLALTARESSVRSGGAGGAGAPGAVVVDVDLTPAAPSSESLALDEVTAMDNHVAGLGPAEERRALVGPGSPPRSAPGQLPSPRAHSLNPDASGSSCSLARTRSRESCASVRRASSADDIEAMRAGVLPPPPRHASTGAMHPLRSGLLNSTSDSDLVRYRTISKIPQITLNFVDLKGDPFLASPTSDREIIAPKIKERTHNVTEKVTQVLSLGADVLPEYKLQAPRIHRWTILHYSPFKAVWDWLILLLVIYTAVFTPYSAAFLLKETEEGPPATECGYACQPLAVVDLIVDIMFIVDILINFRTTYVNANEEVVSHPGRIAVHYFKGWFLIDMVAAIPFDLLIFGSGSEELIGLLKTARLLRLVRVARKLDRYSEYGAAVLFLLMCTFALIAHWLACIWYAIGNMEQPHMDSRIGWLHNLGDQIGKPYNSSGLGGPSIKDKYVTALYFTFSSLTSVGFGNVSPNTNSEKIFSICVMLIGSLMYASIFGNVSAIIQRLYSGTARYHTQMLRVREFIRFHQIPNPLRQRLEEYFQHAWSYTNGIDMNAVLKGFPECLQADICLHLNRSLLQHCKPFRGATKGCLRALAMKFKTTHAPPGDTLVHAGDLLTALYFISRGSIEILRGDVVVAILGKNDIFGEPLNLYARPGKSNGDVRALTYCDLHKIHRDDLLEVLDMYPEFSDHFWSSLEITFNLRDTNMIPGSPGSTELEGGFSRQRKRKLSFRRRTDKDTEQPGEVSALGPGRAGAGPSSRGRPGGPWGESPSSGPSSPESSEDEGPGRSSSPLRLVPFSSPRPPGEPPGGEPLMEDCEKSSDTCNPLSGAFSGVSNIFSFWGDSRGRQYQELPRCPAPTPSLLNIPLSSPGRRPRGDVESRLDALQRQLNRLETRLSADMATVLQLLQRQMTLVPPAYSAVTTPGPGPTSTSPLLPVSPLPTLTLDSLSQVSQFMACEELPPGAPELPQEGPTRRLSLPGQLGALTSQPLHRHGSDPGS
# Peroxisome proliferator-activated receptor delta (Homo sapiens), sequence (Q03181 whole entry, looked up): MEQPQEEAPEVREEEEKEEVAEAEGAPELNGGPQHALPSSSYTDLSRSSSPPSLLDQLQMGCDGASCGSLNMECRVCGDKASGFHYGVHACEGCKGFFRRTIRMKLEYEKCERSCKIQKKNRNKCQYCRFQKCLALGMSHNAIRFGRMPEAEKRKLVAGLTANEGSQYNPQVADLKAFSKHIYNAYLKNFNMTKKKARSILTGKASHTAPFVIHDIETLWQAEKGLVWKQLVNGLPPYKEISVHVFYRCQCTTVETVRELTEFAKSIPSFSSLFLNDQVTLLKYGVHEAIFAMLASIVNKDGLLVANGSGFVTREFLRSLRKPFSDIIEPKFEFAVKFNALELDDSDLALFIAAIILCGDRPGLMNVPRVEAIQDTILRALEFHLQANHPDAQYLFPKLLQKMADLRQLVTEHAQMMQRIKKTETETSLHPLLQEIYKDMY
# Cytochrome P450 1A2 (Homo sapiens), sequence (P05177 whole entry, looked up): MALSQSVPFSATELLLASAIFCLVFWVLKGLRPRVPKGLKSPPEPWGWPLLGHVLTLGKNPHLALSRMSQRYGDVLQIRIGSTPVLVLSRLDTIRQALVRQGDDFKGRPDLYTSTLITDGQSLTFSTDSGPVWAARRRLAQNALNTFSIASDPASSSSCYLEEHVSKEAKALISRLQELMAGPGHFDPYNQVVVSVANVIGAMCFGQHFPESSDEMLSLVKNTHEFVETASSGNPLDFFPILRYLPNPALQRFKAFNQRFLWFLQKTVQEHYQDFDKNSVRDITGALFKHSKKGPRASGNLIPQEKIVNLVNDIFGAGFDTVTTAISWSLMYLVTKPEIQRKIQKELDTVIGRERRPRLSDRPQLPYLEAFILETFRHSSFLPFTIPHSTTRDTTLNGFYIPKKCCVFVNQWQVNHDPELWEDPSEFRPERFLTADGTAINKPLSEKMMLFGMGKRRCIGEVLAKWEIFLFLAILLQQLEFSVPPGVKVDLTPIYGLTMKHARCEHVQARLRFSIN
compound,measurement,setting,value
O=C1C2(Cl)C3(Cl)C4(Cl)C(Cl)(Cl)C5(Cl)C3(Cl)C1(Cl)C5(Cl)C24Cl (stereo not given),Potency,[1],inactive
same,Potency,[2],31.6 µM (active)
same,Potency,[3],39.8 µM (active) and 50.1 µM (active)
same,Potency,[4],20 µM (active) and 15.8 µM (active)
same,Potency,[5],39.8 µM (active)
same,Potency,[6],39.8 µM (active) and inactive
same,Potency,[7],inactive
same,outcome,[8],inactive
same,Potency,[9],17.8 µM (active) and 28.2 µM (active)
same,Potency,[10],66.8 µM (active)
same,Potency,[11],3.35 µM (active) and 10.6 µM (active)
same,Potency,[12],26.6 µM (active) and 29.8 µM (active)
Oc1c(Cl)cc(Cl)cc1Cl,activation,[13],-6.01% (inactive) and -1.45% (inactive)
CCN(CC)c1ncnc2c1ncn2[C@@H]1O[C@@H](COP(=O)(O)OP(=O)(O)C(Br)(Br)P(=O)(O)O)[C@H](O)[C@H]1O,Potency,[14],39.8 µM (active)
O=C(CCl)c1ccccc1,caspase-3 activation,[15],-5.13% (inactive)
same,Potency,[2],50.1 µM (active)
same,Potency,[4],25.1 µM (active)
same,Potency,[5],10 µM (active)
same,Potency,[16],15.8 µM (active)
same,Potency,[17],12.6 µM (active)
same,Potency,[6],12.6 µM (active)
same,Potency,[18],12.6 µM (active)
same,Potency,[19],6.31 µM (active)
same,Potency,[7],7.94 µM (active)
same,outcome,[8],inactive
same,Potency,[9],inactive
same,Potency,[10],61.1 µM (active)
same,activation,[13],2.08% (inactive)
same,Potency,[11],inactive
same,Potency,[12],29.8 µM (active)
CC(C)[C@H]1C(=O)N2CCC[C@@H]2[C@]2(O)O[C@@](NC(=O)[C@H]3C=C4c5cccc6[nH]cc(c56)C[C@H]4N(C)C3)(C(C)C)C(=O)N12,Potency,[14],31.6 µM (active)
O=[N+]([O-])c1cc(C(F)(F)F)cc([N+](=O)[O-])c1Cl,caspase-3 activation,[15],24.4% (inactive)
same,Potency,[2],inactive
same,Potency,[3],inactive
same,Potency,[4],inactive
same,Potency,[16],39.8 µM (active)
same,Potency,[17],31.6 µM (active)
same,Potency,[18],50.1 µM (active)
same,Potency,[19],31.6 µM (active)
same,Potency,[7],31.6 µM (active)
same,Potency,[20],inactive
same,outcome,[8],inactive
same,Potency,[9],inactive
same,Potency,[10],inactive
same,Potency,[11],inactive
same,Potency,[12],66.8 µM (active)
c1ccc2cc3c(cc2c1)-c1cccc2cccc-3c12,caspase-3 activation,[15],0.959% (inactive)
same,Potency,[2],inactive
same,Potency,[3],inactive
same,Potency,[4],inactive
same,Potency,[5],inactive
same,Potency,[16],inactive
same,Potency,[17],inactive
same,Potency,[6],inactive
same,Potency,[18],inactive
same,Potency,[19],inactive
same,Potency,[7],inactive
same,Potency,[20],inactive
same,Potency,[9],inactive
same,Potency,[10],1.88 µM (active) and 1.93 µM (active)
same,Potency,[13],6.31 µM (active) and 8.91 µM (active)
same,Potency,[11],inactive
same,Potency,[12],inactive
N#CC(Cl)Cl,caspase-3 activation,[15],0.178% (inactive)
same,Potency,[1],inactive
same,Potency,[2],inactive
same,Potency,[3],inactive
same,Potency,[4],inactive
same,Potency,[5],inactive
same,Potency,[16],20 µM (active)
same,Potency,[17],12.6 µM (active)
same,Potency,[6],12.6 µM (active)
same,Potency,[18],50.1 µM (active)
same,outcome,[8],inactive
same,Potency,[9],inactive
same,Potency,[10],26.6 µM (active)
same,Potency,[13],39.8 µM (active)
same,Potency,[11],inactive
same,Potency,[12],21.1 µM (active)
Oc1c(Br)c(Br)c(Br)c(Br)c1Br,caspase-3 activation,[15],10.1% (inactive)
same,Potency,[2],inactive
same,Potency,[3],inactive
same,Potency,[4],inactive
same,Potency,[5],inactive
same,Potency,[16],inactive
same,Potency,[17],inactive
same,Potency,[6],inactive
same,Potency,[18],inactive
same,Potency,[19],inactive
same,Potency,[7],inactive
same,Potency,[20],39.8 µM [inconclusive] (active)
same,outcome,[8],inactive
same,Potency,[9],inactive
same,Potency,[11],33.5 µM (active)
same,Potency,[12],inactive
